Here are results for ten compounds from PubChem BioAssay (NCATS).

One experiment has as its system CRL-7250. Put plainly: Cytotoxic Profiling of Annotated Libraries Using Quantitative High-Throughput Screening (AID 1296008). Note: nearly all actives have a fitted effect of over 60% in size. The settings on record: Five cell lines viability, CellTiter-Glo ATP luminescence, 48-72 h; max response: stronger effect = lower value. The method in brief: (§1)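 Cells exposed to compounds for 48 or 72 hr at 37 degrees Celsius. Viability read as ATP-coupled luminescence with CellTiter-Glo after 10 min at room temperature.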

The next experiment has as its system HEK293. The experiment is described as above. The settings on record: Five cell lines viability, CellTiter-Glo ATP luminescence, 48-72 h; max response: stronger effect = lower value. An outline of the steps:
as §1

Experiment [1] concerns HaCat. The experiment is described as above. The settings on record: Five cell lines viability, CellTiter-Glo ATP luminescence, 48-72 h; max response: stronger effect = lower value. An outline of the steps: as §1
The test system of another experiment is MCC-26. Put plainly: qHTS assay to identify novel small-molecules to repurpose for Merkel cell carcinoma treatment (AID 1296009). Note: nearly all actives have a fitted effect of over 60% in size. The settings on record: MCC and control cell lines, CellTiter-Glo viability, 72 h; series mostly up to 46 µM. An outline of the steps:
(§2)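 Cells were treated for 72 hr at 37 degree celsius with compounds in 8- or 11-point dose response. Viability was read by CellTiter-Glo luminescence, normalized to no-cell (cytotoxicity) and DMSO controls.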

In another experiment the test system is MKL-1. The experiment is described as above. The settings on record: MCC and control cell lines, CellTiter-Glo viability, 72 h; series mostly up to 46 µM. An outline of the steps:
as §2

Another experiment concerns MKL-2. The description is as above. The settings on record: MCC and control cell lines, CellTiter-Glo viability, 72 h; series mostly up to 46 µM. The method in brief: as §2
The test system of another experiment is C33A. In words: Primary qHTS to identify gynecologic anti-cancer compounds using libraries of approved drugs and bioactive compounds (AID 1345084). Note: nearly all actives have a fitted effect of over 55% in size. The settings on record: Gynecologic cancer cell panel viability, ATPlite luminescence, 48 h; series mostly up to 57.5 µM. An outline of the steps: (§3)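 ATP-based viability (ATPlite), 1,000 cells/well, 16 h pre-incubation, 48 h compound at 37 C, 5% CO2, 15 min RT before read.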

The subject of a further experiment is KB-3-1. Put plainly: Cytotoxic Profiling of Annotated Libraries Using Quantitative High-Throughput Screening (AID 1296008). Note: nearly all actives have a fitted effect of over 60% in size. The settings on record: Five cell lines viability, CellTiter-Glo ATP luminescence, 48-72 h; max response: stronger effect = lower value. An outline of the steps:
as §1

In another experiment the test system is UISO. In words: qHTS assay to identify novel small-molecules to repurpose for Merkel cell carcinoma treatment (AID 1296009). Note: nearly all actives have a fitted effect of over 60% in size. The settings on record: MCC and control cell lines, CellTiter-Glo viability, 72 h; series mostly up to 46 µM. The method in brief: as §2
The subject of a further experiment is WaGa. The description is as above. The settings on record: MCC and control cell lines, CellTiter-Glo viability, 72 h; series mostly up to 46 µM. An outline of the steps: as §2
In another experiment the test system is CASKI. Put plainly: Primary qHTS to identify gynecologic anti-cancer compounds using libraries of approved drugs and bioactive compounds (AID 1345084). Note: nearly all actives have a fitted effect of over 55% in size. The settings on record: Gynecologic cancer cell panel viability, ATPlite luminescence, 48 h; series mostly up to 57.5 µM. The method in brief:
as §3

The next experiment has as its system MCC-13. Put plainly: qHTS assay to identify novel small-molecules to repurpose for Merkel cell carcinoma treatment (AID 1296009). Note: nearly all actives have a fitted effect of over 60% in size. The settings on record: MCC and control cell lines, CellTiter-Glo viability, 72 h; series mostly up to 46 µM. An outline of the steps:
as §2

Another experiment concerns NIH3T3. Put plainly: Cytotoxic Profiling of Annotated Libraries Using Quantitative High-Throughput Screening (AID 1296008). Note: nearly all actives have a fitted effect of over 60% in size. The settings on record: Five cell lines viability, CellTiter-Glo ATP luminescence, 48-72 h; max response: stronger effect = lower value. The method in brief:
as §1

The subject of another experiment is CAOV3. In words: Primary qHTS to identify gynecologic anti-cancer compounds using libraries of approved drugs and bioactive compounds (AID 1345084). Note: nearly all actives have a fitted effect of over 55% in size. The settings on record: Gynecologic cancer cell panel viability, ATPlite luminescence, 48 h; series mostly up to 57.5 µM. The method in brief:
as §3

The test system of experiment [2] is HACAT. Put plainly: qHTS assay to identify novel small-molecules to repurpose for Merkel cell carcinoma treatment (AID 1296009). Note: nearly all actives have a fitted effect of over 60% in size. The settings on record: MCC and control cell lines, CellTiter-Glo viability, 72 h; at 44.8 µM (top of the series) unless noted. An outline of the steps: as §2
The next experiment relates to HEK293T. The description is as above. The settings on record: MCC and control cell lines, CellTiter-Glo viability, 72 h; at 44.8 µM (top of the series). The method in brief:
as §2

Values joined by “and” are separate entries in the source; they are usually repeats but may differ in a detail not shown here. Equal entries are not always repeated. Results filed as inconclusive are left out. Unmarked numbers belong to inactive results. Active and inactive are the calls of the source. Calls come from the whole dose curve; as a rule, active = well fitted curve in the direction sought with a large enough effect; inconclusive = small, poorly fitted or top-dose-only effect, or another doubt; inactive = no such curve, though single readings can be large; an effect the other way counts as inactive or inconclusive.
% is set by controls: 0 for no effect and ±100 for the full control effect; potency is the fitted concentration of half-maximal effect.

As to `CC(C)(C)Cn1c(N)nc2ccc(-c3[nH]c(C(C)(C)C)nc3-c3ccc(F)cc3)nc21`, the max response in the experiment on CRL-7250 was -25.6% and -19.9%. Besides, the Potency in the experiment with HEK293 was 11.6 µM (active); with HaCat [1], 5.9 µM (active) and 4.61 µM (active). Further, the Potency entry in the experiment with MCC-26, with MKL-1, in the experiment with MKL-2 and in the experiment on C33A was “inactive” in each case.
`CN(C)C1CCN(C(=O)c2ccc(NC(=O)Nc3nc(N4CCOCC4)nc(N4CCOCC4)n3)cc2)CC1`: the Potency was 0.6 nM (active) in the experiment with CRL-7250; 0.142 µM (active) with HEK293; 252 nM (active) with HaCat [1]; 50.2 nM (active) in the experiment on KB-3-1; 0.833 µM (active) with MCC-26; 0.132 µM (active) in the experiment on MKL-1. Moreover, the Potency was 0.296 µM (active) in the experiment on MKL-2; 0.0264 µM (active) in the experiment with UISO; 0.105 µM (active) in the experiment with WaGa; 0.178 µM (active) in the experiment with C33A; 0.141 µM (active) in the experiment on CASKI.
For `Cc1ccc(/C=N/NC(=O)c2ccccc2Oc2ccccc2)o1`, the max response in the experiment with CRL-7250 is -0.512%; in the experiment with HaCat [1], -2.81%. The Potency in the experiment on HEK293 was 20.9 µM (active). For the same compound, the Potency result in the experiment on MCC-13, in the experiment on MCC-26, in the experiment with MKL-1, in the experiment on MKL-2, with UISO and in the experiment with WaGa was “inactive” in each case.
`O=c1cc(N2CCOCC2)oc2c(-c3cccc4c3sc3ccccc34)cccc12`: the max response in the experiment with CRL-7250 was -14.3%; in the experiment with HaCat [1] it was -6.51%. Moreover, in the experiment on HEK293, the Potency is 2.96 µM (active). Besides, the result in the experiment with KB-3-1 was inactive. Also, the Potency result with MCC-13, in the experiment on MCC-26, with MKL-1, in the experiment on MKL-2, in the experiment on UISO and in the experiment on WaGa was “inactive” in each case.
For `CC(=O)Nc1ccc([C@H](C)C(=O)Nc2ncc(C(C)C)s2)cc1`, the Potency with CRL-7250 is 2.35 µM (active) and 1.84 µM (active); with HEK293 it was 4.69 µM (active) and 4.11 µM (active); with HaCat [1], 10.5 µM (active) and 18.4 µM (active); in the experiment with KB-3-1, 5170 nM (active); in the experiment with NIH3T3 it was 8.33 µM (active) and 9.2 µM (active); in the experiment on MKL-2, 9.35 µM (active). In addition, the Potency with UISO was 7.43 µM (active); in the experiment with C33A, 20 µM (active). The Potency result in the experiment with CAOV3 is “inactive”.
Consider `O=C(NCc1ccccc1)c1csc(Nc2ccncn2)n1`, for which the Potency with CRL-7250 is 11800 nM (active); in the experiment with HEK293 it was 5.26 µM (active); in the experiment on MKL-1 it was 8.33 µM (active); in the experiment on UISO, 23.5 µM (active). Further, the call in the experiment on HaCat [1] and in the experiment with HACAT [2] was inactive. The max response in the experiment with KB-3-1 was 3.38% and -16.6%. In addition, the Potency entry in the experiment on C33A and with CASKI was “inactive” each time.
Turning to `CC(C)(C)NC(=O)Nc1cccc(Nc2ncc(F)c(NC(C)(C)CO)n2)c1`, the max response in the experiment with CRL-7250 is -1.2% and -11%. The Potency was 11.8 µM (active) in the experiment on HEK293; 10.5 µM (active) and 16.4 µM (active) in the experiment with HaCat [1]; 18.7 µM (active) and 20.6 µM (active) with KB-3-1. Further, the Potency result in the experiment on MCC-13, in the experiment on MKL-2, in the experiment on UISO, in the experiment on C33A and in the experiment with CASKI was “inactive” throughout.
Take `Nc1ncnc2c1ncn2[C@@H]1O[C@@H](CO)[C@H](O)[C@H]1O`: the outcome in the experiment with CRL-7250, in the experiment with HEK293, in the experiment on HaCat [1], with KB-3-1, in the experiment with HACAT [2] and in the experiment on HEK293T was inactive. The Potency entry in the experiment with MCC-13, in the experiment on MCC-26, in the experiment on MKL-1, with MKL-2, in the experiment with UISO and in the experiment on WaGa was “inactive” each time.
`NC(CO)(CO)CCc1ccc(Sc2cccc(OCc3ccccc3)c2)cc1Cl`: the max response in the experiment with CRL-7250 is -10.2%. The Potency is 10.5 µM (active) in the experiment on HEK293; 26400 nM (active) in the experiment with HaCat [1]; 13.2 µM (active) with MKL-1; 23.5 µM (active) in the experiment with MKL-2; 5.26 µM (active) in the experiment with WaGa. In addition, the Potency result in the experiment on MCC-13 and in the experiment on MCC-26 was “inactive” each time.
In the case of `CC(=O)N(C)C1(c2ccccc2)CCN(CCC[C@]2(c3ccc(Cl)c(Cl)c3)CCCN(C(=O)c3ccccc3)C2)CC1`, the max response in the experiment on CRL-7250 was -7.82%. Besides, the Potency was 662 nM (active) and 18.4 µM (active) in the experiment on HEK293; 2.35 µM (active) and 20.6 µM (active) in the experiment on HaCat [1]; 372 nM (active) in the experiment with KB-3-1; 20.9 µM (active) with MKL-2; 22.4 µM (active) in the experiment on CASKI. The Potency entry in the experiment with MCC-13, in the experiment with MCC-26, with MKL-1 and in the experiment with WaGa was “inactive” throughout.
